USP30 block = blocks human USP30 ubiquitin-rhodamine cleavage | purified USP30, Ub-rhodamine cleavage fluorescence | inhibition, % at 25 µM | 47,000 tested, 5.3% active | AID 1645860
Target sequence (Q70CQ3 whole entry, looked up): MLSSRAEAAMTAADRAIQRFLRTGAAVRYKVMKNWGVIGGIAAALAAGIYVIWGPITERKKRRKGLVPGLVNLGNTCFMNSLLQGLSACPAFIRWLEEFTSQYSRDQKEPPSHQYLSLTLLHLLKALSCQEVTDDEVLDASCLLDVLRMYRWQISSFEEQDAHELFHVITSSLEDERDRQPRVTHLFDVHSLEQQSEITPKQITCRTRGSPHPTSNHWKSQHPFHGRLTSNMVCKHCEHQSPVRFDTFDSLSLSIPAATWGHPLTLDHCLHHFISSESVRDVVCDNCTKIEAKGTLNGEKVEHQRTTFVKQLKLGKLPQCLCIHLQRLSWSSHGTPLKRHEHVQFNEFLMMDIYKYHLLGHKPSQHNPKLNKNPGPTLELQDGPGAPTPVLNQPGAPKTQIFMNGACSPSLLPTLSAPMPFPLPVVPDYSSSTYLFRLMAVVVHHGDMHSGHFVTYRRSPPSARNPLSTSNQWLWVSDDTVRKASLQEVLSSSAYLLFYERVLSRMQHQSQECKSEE
USP28 block = human USP28 deubiquitinase inhibition; Q96RU2; purified USP28, Ub-rhodamine cleavage fluorescence, 30 min; inhibition, % at 25 µM; 47,000 tested, 3% active; AID 1645857
USP17 block = inhibitors of human USP17 deubiquitinase | purified USP17, Ub-rhodamine cleavage fluorescence, 3 h | inhibition, % at 50 µM | 47,000 tested, 6.5% active | AID 1645855
* hit, by the source's call; i = inactive; · = not tested or not shown. Most compounds without a hit are left out; they make up all but 11% or so of the library. No stated cut-off is given here; in the data, active means inhibition above about 30%; inactive means the rest.

SMILES	USP30 block	USP28 block	USP17 block
CCN(c1ccccc1C)S(=O)(=O)c1ccc(O)c(C(=O)O)c1	-124	-2	-27
COc1ccc(CCNC(=O)c2ccccc2N2C(=O)N3CCc4c([nH]c5ccc(OC)cc45)[C@@]3(C)C2=O)cc1	41*	-2	43*
Cc1ncc2c(n1)C1(CCN(Cc3ccc(F)c(F)c3)CC1)OCC2	-17	3	-21
O=C(CN(Cc1ccc(F)cc1)C(=O)Cn1nnc(-c2ccc(F)cc2)n1)NC1CCCC1	21	8	5
c1cncc(-c2n[nH]c(C3CCCNC3)n2)c1 (configuration not stated)	10	4	8
O=C(c1csc(-c2ccc(N3CCOCC3)nc2)n1)N1CCOCC1	0	0	5
Cc1sc2nc(C)n(C3CCN(C(=O)c4n[nH]c5c4CCC5)CC3)c(=O)c2c1C	6	0	0
Cc1nc(C)n(CCC(=O)Nc2ccc(F)cc2)n1	11	7	17
CCn1cc(S(=O)(=O)NCc2ccccc2)c2cccnc21	-26	22	41*
O=C(O)Cc1ccccc1C(=O)Nc1ccc2c(c1)CCC2	-2	-4	-1
CC(C)Oc1ccc(C(=O)N2CC3CC2C(=O)O3)cc1 (configuration not stated)	14	5	2
Cc1c(O)c(O)c2c(c1O)COC2	-108	1	39*
Cc1ccc(CNC(=O)c2ccc3c(c2)sc2nc(-c4ccc(C)cc4)cn23)cc1	-24	-10	-9
CN(C(=O)Cn1c(=O)n(-c2ccc(Cl)cc2)c(=O)c2c3c(sc21)CCCC3)C1CCCCC1	32*	20	41*
COc1ccc(CC(=O)Nc2ccc3nc(N4CCOCC4)cc(C)c3c2)cc1	38*	22	53*
COc1cc(C(=O)N(Cc2cc(=O)[nH]c3ccccc23)C(C)C)cc(OC)c1OC	31*	14	19
CC(=O)Nc1c2sscc-2[nH]c1=O	70*	4	-20
Cc1ccc(Sc2c(C(F)(F)F)[nH]n(-c3ccccc3)c2=O)cc1	28	7	33*
CCCSc1nc(N)c2c3c(sc2n1)COC(C)(C)C3	-13	-11	47*
COc1ccc(NC(=O)c2nnc(C(=O)NCCN3CCCCCC3)s2)cc1	52*	30	46*
O=C(Cn1c(=O)n(Cc2ccco2)c(=O)c2ccc(C(=O)NC3CCCC3)cc21)NCc1ccco1	-15	28	55*
O=C(COc1ccc(Cl)cc1Cl)Nc1ccc2[nH]c(=O)[nH]c2c1	66*	47*	35*
CCN1CCN(CCNC(=O)c2ccc(N3CCc4ccccc43)s2)CC1	-67	12	1
Cc1ccc(-c2ccc3nnc(SCC(=O)N4CCCc5ccccc54)n3n2)cc1	15	7	·
O=S(=O)(NCC(O)c1ccccc1)c1ccc(-c2ccccn2)s1 (configuration not stated)	-1	-5	-12
SMILES	USP30 block	USP28 block	USP17 block
COc1ccc(C2C3=C(CC(c4ccc(C)cc4)CC3=O)Nc3ccccc3N2C(=O)c2ccccc2)cc1 (configuration not stated)	12	13	23
COC(=O)c1cc2c(=O)[nH]c(C(F)(F)F)nc2s1	-1	-2	-4
CN(C)c1cc(-n2cnc(C(=O)NCc3ccccc3Cl)c2)ncn1	28	10	52*
COCCCNC(=O)c1cc2c(=O)n3cccc(C)c3nc2n1Cc1ccccc1	11	-20	-6
COc1cccc(NC(=O)c2ccc(=O)n(Cc3ccc(F)cc3)c2)c1	14	12	1
O=C(O)c1ccc2c(=O)n3c(nc2c1)/C(=C/c1cccc(OCc2ccccc2)c1)CC3	-1	3	11
CC(=O)N[C@@]12CN(C)CC[C@@H]1[C@@H](c1ccccc1)N(CC(=O)Nc1cn(C)nc1C)C2	14	4	0
Cc1nn(-c2ccc(F)cc2)c(C)c1S(=O)(=O)N1CCN(c2ccccn2)CC1	38*	4	24
CN(C(=O)CSc1nnnn1-c1cccc(F)c1)c1ccccc1	6	-4	-2
COc1ccc(C2NC(=O)NC(C)=C2C(=O)OCC2CCCCC2)cc1OC (configuration not stated)	4	-6	-14
COc1ccc(OC)c(NC(=O)CSc2nc(C)nc3c2oc2ccccc23)c1	18	8	61*
O=S(=O)(c1cccc(Cl)c1)N1CCN(c2cnn3cnnc3c2)CC1	9	10	43*
Cc1cc(NC(=O)CSc2nnc(-c3ccc4c(c3)OCCO4)o2)no1	0	-11	11
COc1cccc(S(=O)(=O)N2CCCn3c(nc4ccccc43)C2)c1	20	3	8
CCOC(=O)C1CCN(C(=O)c2ccc(CNS(=O)(=O)c3ccc(OC)cc3)cc2)CC1	25	16	14
COc1cc(Cl)c(C)cc1NC(=O)c1nc(-c2ccncc2)no1	34*	14	40*
CCc1cc(=O)n(Cc2cc(F)ccc2F)c(N2CCCC2)n1	14	12	8
Cc1cc(=O)n2c(C(=O)Nc3cccc(C)c3C)c(C(=O)Nc3ccc(F)cc3)sc2n1	2	-7	-2
COc1ccccc1C1CCN(Cc2c(C)[nH]c3ccccc23)CC1	31*	16	0
Cc1nn(-c2ccccc2)c2c1C(c1cccnc1)c1c(ncn3nc(-c4cccc5ccccc45)nc13)O2 (configuration not stated)	24	9	16
Cc1cc(C)nc(SCc2cc(=O)n3[nH]c(C)c(-c4ccccc4)c3n2)n1	46*	23	-5
Cc1ccc(NC(=O)NCCN2CCc3ccccc3C2)cc1	16	24	5
COc1ccc(OC)c(CCNC(=O)CCC2=NS(=O)(=O)c3ccc(C(F)(F)F)cc3N2)c1	33*	18	77*
CCOc1ccccc1NC(=O)Cn1c(=O)n(CCc2ccccc2)c(=O)c2c3c(sc21)CN(C(C)=O)CC3	-103	-14	-55
O=C(Cc1cccc(Cl)c1)NCCN1CCC(O)(c2cccc(F)c2)CC1	34*	17	7
SMILES	USP30 block	USP28 block	USP17 block
O=C(CCSc1ccc(Cl)cc1)c1ccc(Cl)cc1	-5	-4	7
Cc1sc2ncn3c(=O)n(CC(=O)Nc4ccc(F)c(Cl)c4)nc3c2c1C	16	7	53*
CC12CN3CC(c4ccccc4)(CN(C1)C3c1ccc(O)cc1)C2=O (configuration not stated)	-11	-12	-5
COc1ccccc1CNC(=O)CCC(=O)Nc1ccc2nc(N3CCN(C)CC3)cc(C)c2c1	-22	-1	-8
O=C(Cc1ccc2ccccc2c1)NCCc1nc2ccccc2[nH]1	-47	-11	-23
Cc1cc(C(=O)NCC2CCCO2)n(-c2ccccc2)n1 (configuration not stated)	-4	-8	2
COc1cccc(C(=O)NC2CCN(Cc3c(C)noc3C)CC2)c1	-30	-8	-17

Compound activity: PubChem, Buhrlage Lab, Dana-Farber Cancer Institute and Novartis Institutes for BioMedical Research (Cambridge, Mass)
